# Measured values reported in PubChem BioAssay (Tox21).
# Values without a mark were called inactive. Records with an inconclusive call do not appear. A call without a number means that no potency is given here. The source made the active and inactive calls. Unless noted, the call rests on the fitted dose curve; in most records, active means well fitted curve in the direction sought with a large enough effect in the repeat runs; inconclusive means weak or mixed curves; inactive means no such curve, though single readings can be large; an effect the other way counts as inactive or inconclusive.
# Tests used:
# [1] = target: Estrogen receptor beta (Homo sapiens) (UniProt Q92731); experiment: qHTS assay to identify small molecule agonists of the estrogen receptor beta (ER-beta) signaling pathway (AID 1259377; active means well fitted activation curve with a large enough effect in the signal ratio in the repeat runs, not every such curve was filed as active; the % refers to the signal ratio)
# Method in brief: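 Ratiometric beta-lactamase FRET read-out came after 2 h substrate loading at room temperature. It followed 16 h compound treatment at 37C of GripTite HEK293T cells carrying a UAS-bla reporter, plated in 2% charcoal-stripped FBS medium.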
# [2] = target: Estrogen receptor beta (Homo sapiens) (UniProt Q92731); experiment: qHTS assay to identify small molecule antagonists of the estrogen receptor beta (ER-beta) signaling pathway (AID 1259378; active means well fitted inhibition curve with a large enough effect in the signal ratio in the repeat runs, not every such curve was filed as active; the % refers to the signal ratio; further: potency means the concentration at half of the fitted maximal effect)
# Method in brief: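 ER-beta-UAS-bla HEK293T (GripTite) cells in 2% charcoal-stripped FBS medium were preincubated 6 hr at 37C, dosed with compound, then stimulated with 1 nM E2 (final) for 16 hr; beta-lactamase reporter read by B/G FRET fluorescence after 2 hr substrate loading.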
# [3] = qHTS assay to identify small molecule agonists of the androgen receptor (AR) signaling pathway in the presence of an antagonist - cell viability counter screen (AID 1259379); further: nearly all actives have a fitted effect of over 25% in size; further: potency means the concentration at half of the fitted maximal effect;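 on activity change, negative = cytotoxicity: MDA-kb2 human breast cancer cells carrying an MMTV luciferase reporter; series mostly up to about 92 µM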
# Method in brief: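 Cytotoxicity is assessed by CellTiter-Fluor in MDA-kb2 cells carrying an MMTV-driven luciferase reporter. Cells receive 3.0uM nilutamide plus compounds at 15 concentrations and incubate 16 hr at 37C without CO2 before fluorescence reading.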
# [4] = qHTS assay to identify small molecule agonists of the estrogen receptor beta (ER-beta) signaling pathway - cell viability counter screen (AID 1259380); further: nearly all actives have a fitted effect of over 30% in size; further: potency means the concentration at half of the fitted maximal effect
# Method in brief: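 Cytotoxicity is measured in parallel with the reporter screen: after 16 hr compound exposure at 37C and a 2 hr LiveBLAzer step, CellTiter-Glo is added to the same ER-beta-UAS-bla HEK293T wells and luminescence read after 30 min.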
# [5] = qHTS assay to identify small molecule antagonists of the estrogen receptor beta (ER-beta) signaling pathway - cell viability counter screen (AID 1259382); further: nearly all actives have a fitted effect of over 55% in size; further: potency means the concentration at half of the fitted maximal effect; on activity change, negative = cytotoxicity: series mostly up to about 92 µM
# Method in brief: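 Cytotoxicity counter screen multiplexed with the beta-lactamase antagonist assay: GripTite HEK293T ER-beta-bla cells were treated 16 hr with test chemicals in the presence of 1nM 17-beta-estradiol, and viability was measured by CellTiter-Glo.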
# [6] = target: Estrogen receptor (Homo sapiens) (UniProt P03372); experiment: qHTS assay to identify small molecule agonists of the estrogen receptor alpha (ER-alpha) signaling pathway in the presence of an antagonist (AID 1259383; calls by dose curve; further: top concentration of the series differs between compounds; nearly all actives have a fitted effect of over 15% in size)
# Method in brief: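 Agonist-mode confirmation in the presence of the ER antagonist ICI-182,780 at 10.0nM final. Breast-derived VM7Luc4E2 reporter cells were exposed to compounds for 22hr, and ERE-driven luciferase was quantified by luminescence.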
# [7] = qHTS assay to identify small molecule agonists or antagonists of the thyroid stimulating hormone receptor (TSHR) signaling pathway - wild type cell line counter screen (AID 1259384; calls by dose curve)
# Method in brief: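 Wild-type HEK293 cells were plated 18 h at 37 C/5% CO2, pin-dosed with compound plus Ro20-1724 medium, held 30 min at room temperature, then given cAMP-d2 and anti-cAMP-cryptate; fluorescence was read after 1 h. Fifteen concentrations, triplicate.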
# [8] = target: Thyrotropin receptor (Homo sapiens) (UniProt P16473); experiment: qHTS assay to identify small molecule antagonists of the thyroid stimulating hormone receptor (TSHR) signaling pathway (AID 1259385; calls by dose curve; further: nearly all actives have a fitted effect of over 20% in size)
# Method in brief: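 TSHR-HEK293 cells were plated and held 18 h at 37C/5% CO2, then given compound plus Ro20-1724 and stimulated with TSH at 1.5 ng/mL final. After 30 min at room temperature, cAMP was detected with cAMP-d2/anti-cAMP-cryptate (1 h) by fluorescence.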
# [9] = qHTS assay to identify small molecule agonists of the estrogen receptor alpha (ER-alpha) signaling pathway in the presence of an antagonist - cell viability counter screen (AID 1259386);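 further: cells exposed to compounds for 22 h at 37 °C before the viability read; nearly all actives have a fitted effect of over 30% in size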; further: potency means the concentration at half of the fitted maximal effect; on activity change, negative = cytotoxicity: series mostly up to about 92 µM
# Method in brief: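 Cytotoxicity was measured in parallel with the ERE-luciferase agonist screen, in the same wells. The cells were VM7Luc4E2, which endogenously express ER-alpha, and treatment was with compounds plus 10.0nM ICI-182,780 for 22hr.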
# [10] = target: Progesterone receptor (Homo sapiens) (UniProt P06401); experiment: qHTS assay to identify small molecule agonists of the progesterone receptor (PR) signaling pathway (AID 1346784; calls by dose curve; further: nearly all actives have a fitted effect of over 30% in size)
# Method in brief: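 Agonist qHTS: compounds pinned onto 3,000 PR-UAS-bla HEK 293T cells per well in charcoal-stripped serum medium, 16hr at 37C, then beta-lactamase activity measured by LiveBLAzer FRET fluorescence after 2 hours at room temperature.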
# [11] = target: Progesterone receptor (Homo sapiens) (UniProt P06401); experiment: qHTS assay to identify small molecule antagonists of the progesterone receptor (PR) signaling pathway (AID 1346795; active means well fitted inhibition curve with a large enough effect in the signal ratio in the repeat runs, not every such curve was filed as active; the % refers to the signal ratio)
# Method in brief: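 Antagonist mode with agonist R5020 at 1 nM final and 16 hr incubation at 37C. Reporter was beta-lactamase driven by UAS in HEK293T (PR-UAS-bla), 2% charcoal-stripped serum; signal from LiveBLAzer FRET substrate, 2 hr at room temperature.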
# [12] = qHTS assay to identify small molecule antagonists of the progesterone receptor (PR) signaling pathway - cell viability counter screen (AID 1346798); further: series mostly up to about 92 µM; nearly all actives have a fitted effect of over 50% in size
# Method in brief: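 Cytotoxicity read as CellTiter-Glo luminescence (30 min, room temperature) in the same wells as the beta-lactamase readout. HEK293T PR-UAS-bla cells in charcoal-stripped 2% FBS received compound and R5020, then 16 h at 37C, 5% CO2.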
# [13] = qHTS assay to identify small molecule agonists of the progesterone receptor (PR) signaling pathway - cell viability counter screen (AID 1346799; calls by dose curve; further: nearly all actives have a fitted effect of over 45% in size; further: potency means the concentration at half of the fitted maximal effect)
# Method in brief: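 Cytotoxicity measured by CellTiter-Glo luminescence (30 min, RT) in the same wells as the PR beta-lactamase agonist read. Those HEK293T cells had 16 h compound treatment at 37 C in 2% charcoal-stripped FBS medium.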
# [14] = qHTS assay to identify small molecule antagonists of the TGF-beta/Smad signaling pathway - cell viability counter screen (AID 1346824); further: nearly all actives have a fitted effect of over 50% in size
# Method in brief: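 SBE-bla HEK 293T cells were plated overnight at 37 C, then given compounds in DMSO plus TGF-beta1 (added as 0.25 ng/mL solution) for 5 hr. After the bla read, CellTiter-Glo was added to the same wells and luminescence read after 30 min at room temperature.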
# [15] = qHTS assay to identify small molecule agonists of the TGF-beta/Smad signaling pathway (AID 1346859; active means well fitted activation curve with a large enough effect in the signal ratio in the repeat runs, not every such curve was filed as active; the % refers to the signal ratio; further: series mostly up to about 77 µM)
# Method in brief: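 Fluorescence (ex 405 nm; em 460 and 530 nm) was read 2 h after LiveBLAzer FRET substrate at RT. The preceding compound treatment of overnight-plated SBE-bla HEK293T cells lasted 5 h at 37 C.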
# [16] = target: Thyrotropin-releasing hormone receptor (Homo sapiens) (UniProt P34981); experiment: qHTS assay to identify small molecule antagonists of the thyrotropin-releasing hormone receptor (TRHR) signaling pathway (AID 1346877; active means well fitted inhibition curve with a large enough effect in the repeat runs, not every such curve was filed as active; further: series mostly up to about 51 µM)
# Method in brief: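 Antagonism is measured as suppression of the calcium response to 1 nM TRH in TRHR-HEK293 cells that have been dye-loaded for 2 h at 37 °C after overnight plating. Each compound is tested at 15 concentrations in triplicate.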
# [17] = target: Thyrotropin-releasing hormone receptor (Homo sapiens) (UniProt P34981); experiment: qHTS assay to identify small molecule agonists of the thyrotropin-releasing hormone receptor (TRHR) signaling pathway (AID 1346891; calls by dose curve; further: series mostly up to about 58 µM)
# Method in brief: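 Agonist-mode intracellular calcium readout: kinetic fluorescence over 3 min at 1 s intervals after compound addition to TRHR-HEK293 cells (18 h seeded, 2 h dye-loaded at 37 C). Fifteen concentrations, triplicates.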
# [18] = Human pregnane X receptor (PXR) small molecule agonists, qHTS cell viability counter screen (AID 1346977); further: nearly all actives have a fitted effect of over 50% in size
# Method in brief: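 Same-well viability read: CellTiter-Fluor added after 23 hr compound exposure, fluorescence measured 1 hr later. Cells were PXR-Luc HepG2 seeded at 2,000/well in 5% charcoal-stripped FBS medium, rested 5 hr before dosing at 37 C.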
# [19] = qHTS assay to identify small molecule agonists of the TGF-beta/Smad signaling pathway - cell viability counter screen (AID 1346829); further: top concentration of the series differs between compounds; nearly all actives have a fitted effect of over 45% in size
# Method in brief: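 After overnight seating at 37 C and 5% CO2, reporter cells got compounds for 5 hr and FRET substrate for 2 hr; cell viability then came from CellTiter-Glo luminescence.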
# [20] = target: Androgen receptor (Homo sapiens) (UniProt P10275); experiment: qHTS assay to identify small molecule agonists of the androgen receptor (AR) signaling pathway in the presence of an antagonist (AID 1259381; calls by dose curve; further: nearly all actives have a fitted effect of over 15% in size)
# Method in brief: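 Agonist-mode confirmation screen: human MDA-kb2 cells stably expressing luciferase under an MMTV promoter bearing AR and GR response elements, co-treated with 3.0uM nilutamide (final). Luminescence measured after 16hr compound incubation.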
# Estrogen receptor (Homo sapiens), sequence (P03372 whole entry, looked up): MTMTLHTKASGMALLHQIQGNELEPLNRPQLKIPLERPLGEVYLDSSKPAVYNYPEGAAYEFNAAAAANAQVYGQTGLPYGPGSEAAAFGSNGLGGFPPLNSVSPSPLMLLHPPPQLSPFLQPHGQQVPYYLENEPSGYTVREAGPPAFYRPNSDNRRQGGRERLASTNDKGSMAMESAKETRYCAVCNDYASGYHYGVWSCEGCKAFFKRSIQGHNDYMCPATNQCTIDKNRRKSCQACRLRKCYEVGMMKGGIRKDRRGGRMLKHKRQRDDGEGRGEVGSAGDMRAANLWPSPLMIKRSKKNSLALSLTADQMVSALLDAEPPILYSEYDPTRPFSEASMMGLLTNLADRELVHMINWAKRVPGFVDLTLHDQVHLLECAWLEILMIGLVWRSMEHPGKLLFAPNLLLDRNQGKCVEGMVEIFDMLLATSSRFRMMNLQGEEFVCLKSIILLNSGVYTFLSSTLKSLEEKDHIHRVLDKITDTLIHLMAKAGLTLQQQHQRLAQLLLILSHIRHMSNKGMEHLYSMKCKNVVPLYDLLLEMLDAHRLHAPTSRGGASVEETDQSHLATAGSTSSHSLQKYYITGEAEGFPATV
# Thyrotropin-releasing hormone receptor (Homo sapiens), sequence (P34981 whole entry, looked up): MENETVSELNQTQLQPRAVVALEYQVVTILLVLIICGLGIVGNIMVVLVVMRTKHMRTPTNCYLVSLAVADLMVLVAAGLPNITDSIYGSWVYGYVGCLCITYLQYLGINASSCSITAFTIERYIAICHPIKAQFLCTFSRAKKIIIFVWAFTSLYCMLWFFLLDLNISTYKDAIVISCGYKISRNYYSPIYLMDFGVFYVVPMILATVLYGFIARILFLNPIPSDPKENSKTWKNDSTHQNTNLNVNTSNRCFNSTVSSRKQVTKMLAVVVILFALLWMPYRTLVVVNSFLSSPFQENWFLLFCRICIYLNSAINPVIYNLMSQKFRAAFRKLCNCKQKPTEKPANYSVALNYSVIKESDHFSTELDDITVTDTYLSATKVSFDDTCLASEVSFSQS
# Thyrotropin receptor (Homo sapiens), sequence (P16473 whole entry, looked up): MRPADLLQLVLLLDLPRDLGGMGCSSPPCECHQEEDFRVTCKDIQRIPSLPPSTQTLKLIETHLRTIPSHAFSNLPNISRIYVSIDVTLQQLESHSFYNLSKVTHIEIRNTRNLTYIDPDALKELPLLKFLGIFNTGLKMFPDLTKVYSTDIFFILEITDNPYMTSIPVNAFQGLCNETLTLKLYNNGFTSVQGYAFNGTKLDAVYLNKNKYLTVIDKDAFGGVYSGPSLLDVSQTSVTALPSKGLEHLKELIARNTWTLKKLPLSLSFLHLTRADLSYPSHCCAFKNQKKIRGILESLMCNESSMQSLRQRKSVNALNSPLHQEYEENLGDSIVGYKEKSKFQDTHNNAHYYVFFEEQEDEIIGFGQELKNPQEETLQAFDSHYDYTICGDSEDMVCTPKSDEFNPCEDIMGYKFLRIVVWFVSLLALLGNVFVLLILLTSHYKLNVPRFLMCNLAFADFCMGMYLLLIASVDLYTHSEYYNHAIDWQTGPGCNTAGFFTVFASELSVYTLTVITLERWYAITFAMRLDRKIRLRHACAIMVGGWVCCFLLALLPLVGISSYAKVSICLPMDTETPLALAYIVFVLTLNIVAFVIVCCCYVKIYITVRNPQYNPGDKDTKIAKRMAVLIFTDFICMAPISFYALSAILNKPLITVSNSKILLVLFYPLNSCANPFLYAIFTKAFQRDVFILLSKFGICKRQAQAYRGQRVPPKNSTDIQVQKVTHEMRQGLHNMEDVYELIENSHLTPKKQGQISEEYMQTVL
# Estrogen receptor beta (Homo sapiens), sequence (Q92731 whole entry, looked up): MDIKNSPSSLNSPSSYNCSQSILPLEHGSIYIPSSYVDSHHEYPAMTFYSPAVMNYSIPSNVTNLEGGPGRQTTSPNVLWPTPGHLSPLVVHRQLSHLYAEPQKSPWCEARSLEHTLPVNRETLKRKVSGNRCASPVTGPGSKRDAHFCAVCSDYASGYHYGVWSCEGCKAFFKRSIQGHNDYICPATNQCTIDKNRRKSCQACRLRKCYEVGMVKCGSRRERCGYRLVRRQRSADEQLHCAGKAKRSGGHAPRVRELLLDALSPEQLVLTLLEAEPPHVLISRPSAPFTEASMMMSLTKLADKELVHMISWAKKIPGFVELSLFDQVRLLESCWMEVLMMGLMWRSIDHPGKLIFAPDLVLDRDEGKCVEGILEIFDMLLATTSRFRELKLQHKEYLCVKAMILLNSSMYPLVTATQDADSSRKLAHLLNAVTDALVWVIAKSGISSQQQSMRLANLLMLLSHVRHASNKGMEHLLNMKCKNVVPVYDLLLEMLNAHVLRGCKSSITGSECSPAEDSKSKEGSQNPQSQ
# Progesterone receptor (Homo sapiens), sequence (P06401 whole entry, looked up): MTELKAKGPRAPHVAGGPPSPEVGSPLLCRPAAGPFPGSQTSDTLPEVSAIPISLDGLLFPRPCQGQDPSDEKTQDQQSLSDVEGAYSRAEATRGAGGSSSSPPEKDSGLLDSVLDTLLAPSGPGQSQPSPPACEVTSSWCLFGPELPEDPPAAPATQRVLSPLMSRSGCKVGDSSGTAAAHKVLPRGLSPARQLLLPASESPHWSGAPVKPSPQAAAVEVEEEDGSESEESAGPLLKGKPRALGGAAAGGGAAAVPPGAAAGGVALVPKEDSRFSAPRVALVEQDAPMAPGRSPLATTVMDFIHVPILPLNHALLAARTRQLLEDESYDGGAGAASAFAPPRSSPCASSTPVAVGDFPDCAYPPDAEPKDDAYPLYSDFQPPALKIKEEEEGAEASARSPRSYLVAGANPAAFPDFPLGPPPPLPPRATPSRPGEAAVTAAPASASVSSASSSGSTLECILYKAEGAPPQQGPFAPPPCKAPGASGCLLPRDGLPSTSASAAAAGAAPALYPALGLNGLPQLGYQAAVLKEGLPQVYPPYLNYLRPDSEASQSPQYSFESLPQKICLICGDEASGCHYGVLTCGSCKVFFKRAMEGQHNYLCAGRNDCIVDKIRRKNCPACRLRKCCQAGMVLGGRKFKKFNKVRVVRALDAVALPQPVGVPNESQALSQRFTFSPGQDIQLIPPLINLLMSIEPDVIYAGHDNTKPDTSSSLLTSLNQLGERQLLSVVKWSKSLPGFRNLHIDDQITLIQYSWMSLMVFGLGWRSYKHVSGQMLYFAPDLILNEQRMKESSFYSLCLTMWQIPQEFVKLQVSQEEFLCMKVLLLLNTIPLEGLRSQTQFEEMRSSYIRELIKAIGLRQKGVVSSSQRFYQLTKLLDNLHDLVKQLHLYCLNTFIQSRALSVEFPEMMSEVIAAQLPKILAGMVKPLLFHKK
# Androgen receptor (Homo sapiens), sequence (P10275 whole entry, looked up): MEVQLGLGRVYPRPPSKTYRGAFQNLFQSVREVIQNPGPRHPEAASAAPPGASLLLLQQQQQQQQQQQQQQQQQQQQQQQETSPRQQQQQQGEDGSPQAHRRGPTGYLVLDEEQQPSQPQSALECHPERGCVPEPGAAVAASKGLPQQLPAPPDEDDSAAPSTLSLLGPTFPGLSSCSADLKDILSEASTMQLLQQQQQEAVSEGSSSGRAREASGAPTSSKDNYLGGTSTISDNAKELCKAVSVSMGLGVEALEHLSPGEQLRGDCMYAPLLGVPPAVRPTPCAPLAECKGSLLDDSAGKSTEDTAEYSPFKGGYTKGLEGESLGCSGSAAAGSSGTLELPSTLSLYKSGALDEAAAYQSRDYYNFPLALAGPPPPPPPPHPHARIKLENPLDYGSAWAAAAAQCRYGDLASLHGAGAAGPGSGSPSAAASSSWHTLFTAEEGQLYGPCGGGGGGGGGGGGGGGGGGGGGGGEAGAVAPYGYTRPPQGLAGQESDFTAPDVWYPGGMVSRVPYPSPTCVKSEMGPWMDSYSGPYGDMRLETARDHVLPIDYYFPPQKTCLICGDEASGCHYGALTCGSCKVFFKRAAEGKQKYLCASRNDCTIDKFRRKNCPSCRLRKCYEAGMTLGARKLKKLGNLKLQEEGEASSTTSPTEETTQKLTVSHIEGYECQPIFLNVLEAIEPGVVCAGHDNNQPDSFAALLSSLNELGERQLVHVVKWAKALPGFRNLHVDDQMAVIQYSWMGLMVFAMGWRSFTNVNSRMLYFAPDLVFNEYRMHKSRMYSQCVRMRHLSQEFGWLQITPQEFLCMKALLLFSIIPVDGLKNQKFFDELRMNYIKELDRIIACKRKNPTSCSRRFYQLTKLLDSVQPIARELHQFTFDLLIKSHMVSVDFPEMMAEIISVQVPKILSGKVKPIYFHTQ
compound,measurement,setting,value
C=CC(=C)CC/C=C(\C)CCC=C(C)C,activation,[1],1.85% [at 19 µM]
same,"activity, negative = inhibition",[2],-20.6% [at 19 µM]
same,"activity change, negative = cytotoxicity",[3],1.35% [at 19 µM]
same,"activity change, negative = cytotoxicity",[4],-10.3% [at 19 µM]
same,"activity change, negative = cytotoxicity",[5],-3.14% [at 19 µM]
same,activation,[6],1.51% [at 19 µM]
same,cAMP activity change,[7],3.85% [at 18.9 µM]
same,"activity change, negative = inhibition",[8],0.374% [at 19 µM]
same,"activity change, negative = cytotoxicity",[9],-2.45% [at 19 µM]
same,activation,[10],0.395% [at 19 µM]
same,"activity change, negative = inhibition",[11],-8.93% [at 18.9 µM]
same,"activity change, negative = cytotoxicity",[12],-3.03% [at 18.9 µM]
same,"activity change, negative = cytotoxicity",[13],7.16% [at 19 µM]
same,"viability change, negative = cytotoxic",[14],6.24% [at 15.8 µM]
same,activation,[15],-1.49% [at 15.8 µM]
same,"activity, negative = inhibition",[16],-4.91% [at 10.5 µM]
same,activation,[17],0.335% [at 11.8 µM]
same,"activity change, negative = cytotoxicity",[18],6.03% [at 19 µM]
CC(C)=C1CC[C@@H](C)CC1=O,Potency,[1],inactive
same,Potency,[2],inactive
same,Potency,[3],inactive
same,Potency,[4],inactive
same,Potency,[5],inactive
same,Potency,[6],inactive
same,outcome,[7],inactive
same,Potency,[8],inactive
same,outcome,[10],inactive
same,Potency,[11],inactive
same,Potency,[12],inactive
same,Potency,[13],inactive
same,Potency,[14],inactive
same,Potency,[19],inactive
same,Potency,[15],inactive
same,Potency,[18],inactive
CCOC(OCC)C(=O)c1ccccc1,Potency,[1],inactive
same,Potency,[2],inactive
same,Potency,[3],inactive
same,Potency,[4],inactive
same,Potency,[20],inactive
same,Potency,[6],inactive
same,outcome,[10],inactive
same,Potency,[11],inactive
same,Potency,[12],inactive
same,Potency,[14],inactive
same,Potency,[19],inactive
same,Potency,[15],inactive
same,Potency,[16],inactive
same,Potency,[17],inactive
same,Potency,[18],inactive
CS(C)(=O)=O,Potency,[1],inactive
same,Potency,[2],inactive
same,Potency,[3],inactive
same,Potency,[4],inactive
same,Potency,[5],inactive
same,Potency,[6],inactive
same,outcome,[7],inactive
same,Potency,[8],inactive
same,Potency,[9],inactive
same,outcome,[10],inactive
same,Potency,[12],inactive
same,Potency,[13],inactive
same,Potency,[14],inactive
same,Potency,[19],inactive
same,Potency,[15],inactive
same,Potency,[17],inactive
same,Potency,[18],inactive
Cc1cc(=O)[nH]c(=O)[nH]1,Potency,[1],inactive
same,Potency,[2],inactive
same,Potency,[3],inactive
same,Potency,[4],inactive
same,Potency,[5],inactive
same,Potency,[6],inactive
same,outcome,[7],inactive
same,Potency,[8],inactive
same,Potency,[9],inactive
same,outcome,[10],inactive
same,Potency,[11],inactive
same,Potency,[12],inactive
same,Potency,[13],inactive
same,Potency,[14],inactive
same,Potency,[19],inactive
same,Potency,[15],inactive
same,Potency,[16],inactive
same,Potency,[17],inactive
same,Potency,[18],inactive
Cc1ccc2ccc3cccc4ccc1c2c34,Potency,[1],inactive
same,Potency,[2],inactive
same,Potency,[3],inactive
same,Potency,[4],24.3 µM (active)
same,Potency,[5],inactive
same,Potency,[6],inactive
same,outcome,[7],inactive
same,Potency,[9],inactive
same,Potency,[13],27.3 µM (active)
same,Potency,[14],inactive
same,Potency,[19],inactive
same,Potency,[15],inactive
same,Potency,[16],inactive
same,Potency,[17],inactive
same,Potency,[18],inactive
CO[C@H]1C=CO[C@@]2(C)Oc3c(C)c(O)c4c(O)c(cc(O)c4c3C2=O)NC(=O)/C(C)=C\C=C/[C@H](C)[C@H](O)[C@@H](C)[C@@H](O)[C@@H](C)[C@H](OC(C)=O)[C@@H]1C,Potency,[1],inactive
same,Potency,[2],43.6 µM (active)
same,Potency,[3],48.9 µM (active)
same,Potency,[5],69.1 µM (active)
same,Potency,[6],inactive
same,outcome,[7],inactive
same,Potency,[8],inactive
same,Potency,[9],38.8 µM (active)
same,outcome,[10],inactive
same,Potency,[11],inactive
same,Potency,[12],inactive
same,Potency,[13],inactive
same,Potency,[14],inactive
same,Potency,[19],inactive
same,Potency,[15],inactive
same,Potency,[16],inactive
same,Potency,[17],inactive
